AC50 and outcome data for four compounds are collected here from PubChem BioAssay (EPA / NIEHS).

Holding throughout (conditions): mRNA level, 48 h; actives raise or lower the signal
Read-out in assay [1]: Cytochrome P450 (CYP2B6), CYP2B6 (gene 1555)
Briefly: LTEA_HepaRG_CYP2B6: Life Technologies and Expression Analysis (LTEA) Assay for Cytochrome P450 (CYP2B6) using HepaRG (AID 2283481). An outline of the steps:
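HepaRG cells plated 48 h, switched to serum-free induction medium, then dosed 48 h (8 points, half-log from 100 uM, 0.5% DMSO). RNA isolated; CYP2B6 expression measured by qRT-PCR; gain or loss fitted relative to DMSO.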

Read-out in assay [2]: Cytochrome P450 2C19 (Homo sapiens) (UniProt P33261)
In words: LTEA_HepaRG_CYP2C19: Life Technologies and Expression Analysis (LTEA) Assay for CYP2C19 using HepaRG (AID 2283482). Put shortly: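 Transcript levels of CYP2C19 were quantified by qRT-PCR after HepaRG cells were treated for 48 hours with test chemicals up to 100 uM (eight half-log concentrations, 0.5% DMSO vehicle). Gain or loss of signal was fitted relative to DMSO.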

Read-out in a further assay: CYP2C8 (gene 1558)
In words: LTEA_HepaRG_CYP2C8: Life Technologies and Expression Analysis (LTEA) Assay for CYP2C8 using HepaRG (AID 2283483). An outline of the steps:
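Differentiated HepaRG cells in serum-free induction medium exposed 48 h in duplicate to 8 half-log concentrations from 100 uM in 0.5% DMSO. CYP2C8 mRNA by qRT-PCR normalized to ACTB, GAPDH, POLR2A; bidirectional fit versus DMSO.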

Read-out in a further assay: CYP4A11 (gene 1579)
In words: LTEA_HepaRG_CYP4A11: Life Technologies and Expression Analysis (LTEA) Assay for CYP4A11 using HepaRG (AID 2283486). An outline of the steps:
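HepaRG, 48 h chem exposure, 8 conc (100 uM top, half-log), 0.5% DMSO vehicle; qRT-PCR readout, housekeeping-gene normalized; bidirectional curve fit vs DMSO baseline.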

Read-out in assay [3]: Cytochrome P450 3A4 (Homo sapiens) (UniProt P08684)
In words: LTEA_HepaRG_CYP3A4: Life Technologies and Expression Analysis (LTEA) Assay for CYP3A4 using HepaRG (AID 2283487). Put shortly: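 Differentiated HepaRG cells, plated 48 h, then dosed 48 h in serum-free induction medium with 0.5% DMSO, 8 half-log concentrations up to 100 uM, duplicate. CYP3A4 mRNA by qRT-PCR, normalized to ACTB/GAPDH/POLR2A; bidirectional fit versus DMSO.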

Read-out in assay [4]: DNA damage-inducible transcript 3 (DDIT3), DDIT3 (gene 1649)
In words: LTEA_HepaRG_DDIT3: Life Technologies and Expression Analysis (LTEA) Assay for DNA damage-inducible transcript 3 (DDIT3) using HepaRG (AID 2283488). An outline of the steps: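 HepaRG cells, 48 h after plating, exposed 48 h in serum-free induction medium to 8 half-log concentrations up to 100 uM in 0.5% DMSO, in duplicate. DDIT3 mRNA measured by TaqMan qRT-PCR, normalized to ACTB, GAPDH and POLR2A. Fitted bidirectionally against DMSO.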

Read-out in assay [5]: Pro-epidermal growth factor (Homo sapiens) (UniProt P01133)
In words: LTEA_HepaRG_EGF: Life Technologies and Expression Analysis (LTEA) Assay for Epidermal growth factor (EGF) using HepaRG (AID 2283489). An outline of the steps:
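HepaRG, 48 h dosing, 100 uM top, half-log x8, 0.5% DMSO. Readout: TaqMan qRT-PCR (Fluidigm array), housekeeping-normalized. Gain or loss of signal fit vs DMSO.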

Read-out in assay [6]: Ezrin (EZR), EZR (gene 7430)
Briefly: LTEA_HepaRG_EZR: Life Technologies and Expression Analysis (LTEA) Assay for Ezrin (EZR) using HepaRG (AID 2283491). An outline of the steps:
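EZR transcript levels came from Fluidigm qRT-PCR and were normalized to three housekeeping genes after 48 h chemical exposure of HepaRG cells. Dosing used an 8-point half-log series with a 100 uM top concentration in 0.5% DMSO, tested in duplicate; both directions were fitted versus vehicle.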

Read-out in assay [7]: Cytochrome P450 3A7 (Homo sapiens) (UniProt P24462)
Briefly: LTEA_HepaRG_CYP3A7: Life Technologies and Expression Analysis (LTEA) Assay for CYP3A7 using HepaRG (AID 2283492). An outline of the steps:
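Human HepaRG liver cells, 48 h post-plating, switched to serum-free induction medium and exposed in duplicate for 48 h. Dosing: 100 uM top, half-log dilutions, 8 points, 0.5% DMSO vehicle. Read-out: CYP3A7 mRNA, gain or loss fitted against DMSO baseline.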

Read-out in another assay: CYP3A5 (gene 1577)
In words: LTEA_HepaRG_CYP3A5: Life Technologies and Expression Analysis (LTEA) Assay for CYP3A5 using HepaRG (AID 2283493). Put shortly:
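HepaRG cells, plated 48 h then in serum-free induction medium, dosed in duplicate for 48 h with eight half-log concentrations up to 100 uM in 0.5% DMSO. Gene mRNA by Fluidigm TaqMan qRT-PCR, normalized to ACTB, GAPDH, POLR2A.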

Read-out in assay [8]: Fatty Acid-Binding Protein 1 (FABP1), FABP1 (gene 2168)
In words: LTEA_HepaRG_FABP1: Life Technologies and Expression Analysis (LTEA) Assay for Fatty Acid-Binding Protein 1 (FABP1) using HepaRG (AID 2283494). Put shortly:
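Differentiated human HepaRG cells exposed 48 h in serum-free induction medium to eight half-log concentrations up to 100 uM (0.5% DMSO), duplicate. FABP1 mRNA by qRT-PCR, normalised to ACTB, GAPDH, POLR2A; bidirectional fitting against DMSO.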

Read-out in assay [9]: Cytochrome P450 4A22 (Homo sapiens) (UniProt Q5TCH4)
In words: LTEA_HepaRG_CYP4A22: Life Technologies and Expression Analysis (LTEA) Assay for Cytochrome P450 4A22 (CYP4A22) using HepaRG (AID 2283495). Put shortly:
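Readout is CYP4A22 transcript induction or loss, quantified by qRT-PCR and normalized to ACTB, GAPDH and POLR2A. Human HepaRG cells receive test chemicals for 48 h at eight half-log concentrations from 100 uM in 0.5% DMSO.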

Read-out in assay [10]: Cytochrome P450 7A1 (Homo sapiens) (UniProt P22680)
Briefly: LTEA_HepaRG_CYP7A1: Life Technologies and Expression Analysis (LTEA) Assay for Cytochrome P450 7A1 (CYP7A1) using HepaRG (AID 2283496). Put shortly:
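HepaRG cells plated 48 h, then switched to serum-free induction medium and exposed in duplicate for 48 h to 8-point half-log series from 100 uM in 0.5% DMSO. CYP7A1 mRNA by qRT-PCR (TaqMan), normalized to ACTB/GAPDH/POLR2A; bidirectional fit versus DMSO.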

Read-out in assay [11]: Glutathione S-Transferase (GSTA2), GSTA2 (gene 2939)
Briefly: LTEA_HepaRG_GSTA2: Life Technologies and Expression Analysis (LTEA) Assay for Glutathione S-Transferase (GSTA2) using HepaRG (AID 2283497). An outline of the steps:
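Differentiated human HepaRG cells were exposed in duplicate for 48 h in serum-free induction medium, 8 points from 100 uM top in half-log steps, 0.5% DMSO. GSTA2 mRNA was measured by TaqMan qRT-PCR, normalized to ACTB, GAPDH and POLR2A; bidirectional fit versus DMSO.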

Read-out in assay [12]: Glutamate-cysteine ligase catalytic (GCLC), GCLC (gene 2729)
Briefly: LTEA_HepaRG_GCLC: Life Technologies and Expression Analysis (LTEA) Assay for Glutamate-cysteine ligase catalytic (GCLC) using HepaRG (AID 2283498). An outline of the steps: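 Differentiated HepaRG cells exposed 48 h in serum-free induction medium, eight-point half-log series topping at 100 uM in 0.5% DMSO, duplicates. GCLC mRNA by qRT-PCR normalized to ACTB, GAPDH and POLR2A, fitted bidirectionally versus DMSO.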

Read-out in assay [13]: growth arrest and DNA damage 45 (GADD45G), GADD45G (gene 10912)
In words: LTEA_HepaRG_GADD45G: Life Technologies and Expression Analysis (LTEA) Assay for growth arrest and DNA damage 45 (GADD45G) using HepaRG (AID 2283499). An outline of the steps:
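Gain or loss of GADD45G mRNA, quantified by TaqMan qRT-PCR against three housekeeping genes, is fitted in both directions relative to 0.5% DMSO. Human HepaRG cultures receive test chemical for 48 h at up to 100 uM.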

Read-out in assay [14]: Glutamate-cysteine ligase regulatory (GCLM), GCLM (gene 2730)
Briefly: LTEA_HepaRG_GCLM: Life Technologies and Expression Analysis (LTEA) Assay for Glutamate-cysteine ligase regulatory (GCLM) using HepaRG (AID 2283500). An outline of the steps:
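Differentiated HepaRG cells exposed 48 h in serum-free induction medium to eight half-log concentrations up to 100 uM (0.5% DMSO). GCLM mRNA by TaqMan qRT-PCR, normalized to ACTB, GAPDH and POLR2A; bidirectional fit versus DMSO.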

Read-out in the next assay: CYP2E1 (gene 1571)
In words: LTEA_HepaRG_CYP2E1: Life Technologies and Expression Analysis (LTEA) Assay for CYP2E1 using HepaRG (AID 2283485). Put shortly:
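HepaRG cells, plated 48 h, then exposed 48 h in serum-free induction medium to eight half-log concentrations from 100 uM in 0.5% DMSO, duplicate. CYP2E1 mRNA by qRT-PCR, normalized to ACTB/GAPDH/POLR2A; bidirectional fit versus DMSO.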

What is called AC50 is the midpoint of the concentration-response curve, whichever way the signal moves.

The source made the active and inactive calls. How the source made its calls: active means hit-call score of the fitted dose curve at least 0.9, where 1 is the maximum; inactive means score below 0.9.

Sequence of Cytochrome P450 2C19 (Homo sapiens) (P33261 whole entry, looked up): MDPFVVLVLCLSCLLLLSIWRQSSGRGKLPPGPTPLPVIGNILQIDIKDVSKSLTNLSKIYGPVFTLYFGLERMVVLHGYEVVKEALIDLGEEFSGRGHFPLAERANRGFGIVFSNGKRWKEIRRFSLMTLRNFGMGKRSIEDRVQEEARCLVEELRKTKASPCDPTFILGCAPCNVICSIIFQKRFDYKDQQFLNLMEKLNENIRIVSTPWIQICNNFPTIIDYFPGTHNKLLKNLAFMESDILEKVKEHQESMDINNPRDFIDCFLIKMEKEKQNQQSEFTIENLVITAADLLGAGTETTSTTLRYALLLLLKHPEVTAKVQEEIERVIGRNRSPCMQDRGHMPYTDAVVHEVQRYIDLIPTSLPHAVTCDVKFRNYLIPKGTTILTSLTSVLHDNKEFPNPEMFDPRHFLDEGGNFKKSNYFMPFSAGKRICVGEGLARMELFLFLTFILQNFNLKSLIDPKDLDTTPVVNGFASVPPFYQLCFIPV
Sequence of Cytochrome P450 3A7 (Homo sapiens) (P24462 whole entry, looked up): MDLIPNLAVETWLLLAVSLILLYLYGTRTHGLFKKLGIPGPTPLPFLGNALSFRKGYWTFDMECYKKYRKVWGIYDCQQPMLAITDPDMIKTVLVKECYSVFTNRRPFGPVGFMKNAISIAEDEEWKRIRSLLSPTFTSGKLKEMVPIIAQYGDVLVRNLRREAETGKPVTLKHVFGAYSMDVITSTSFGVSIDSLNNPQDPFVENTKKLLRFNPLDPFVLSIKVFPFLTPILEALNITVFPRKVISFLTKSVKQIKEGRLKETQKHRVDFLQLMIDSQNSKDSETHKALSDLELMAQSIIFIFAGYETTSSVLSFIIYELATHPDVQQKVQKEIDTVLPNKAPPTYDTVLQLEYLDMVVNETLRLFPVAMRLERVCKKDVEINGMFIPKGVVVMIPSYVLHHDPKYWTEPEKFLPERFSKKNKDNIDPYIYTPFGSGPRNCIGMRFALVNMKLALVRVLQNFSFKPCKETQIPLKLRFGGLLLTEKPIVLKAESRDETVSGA
Sequence of Cytochrome P450 3A4 (Homo sapiens) (P08684 whole entry, looked up): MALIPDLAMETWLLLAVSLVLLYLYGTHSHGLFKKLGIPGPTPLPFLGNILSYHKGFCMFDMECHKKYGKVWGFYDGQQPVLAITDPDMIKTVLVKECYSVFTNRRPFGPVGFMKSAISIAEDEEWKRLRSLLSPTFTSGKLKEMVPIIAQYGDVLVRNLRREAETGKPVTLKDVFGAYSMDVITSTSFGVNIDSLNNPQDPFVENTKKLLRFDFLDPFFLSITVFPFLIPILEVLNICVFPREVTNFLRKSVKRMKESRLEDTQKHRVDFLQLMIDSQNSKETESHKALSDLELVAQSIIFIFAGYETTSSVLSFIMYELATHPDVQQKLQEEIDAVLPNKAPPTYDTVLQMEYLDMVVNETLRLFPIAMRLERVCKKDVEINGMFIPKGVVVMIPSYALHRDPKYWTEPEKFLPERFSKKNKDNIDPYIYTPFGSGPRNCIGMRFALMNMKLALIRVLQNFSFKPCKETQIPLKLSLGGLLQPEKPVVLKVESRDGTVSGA

For the compound `O=C(NO)C1(NS(=O)(=O)c2ccc(Oc3ccc(F)cc3)cc2)CCOCC1`, the AC50 in assay [1] was 11.8 µM (active); in [2], 12.8 µM (active); with CYP2C8 (gene 1558) it was 90.7 µM (active); with CYP4A11 (gene 1579), 71 µM (active); in assay [3], 4.48 µM (active); in [4] it was 77.8 µM (active). The AC50 in assay [8] was 50 µM (active); in [9], 68.9 µM (active); in assay [11] it was 83.5 µM (active); in [13], 72.6 µM (active). For the same compound, the compound was called inactive (in assay [5]; in assay [6]; in assay [7]; with CYP3A5 (gene 1577); in [10]; in assay [12]). Moreover, the outcome in [14] was inactive.

As for `CCN(CC)C(=S)SSC(=S)N(CC)CC`, the AC50 in assay [1] is 16.8 µM (active). Also, the result (in assay [2]; in the assay with CYP2C8 (gene 1558); in [4]; in assay [5]; in [6]; in assay [7]) was inactive. In addition, the compound was classed as inactive (in the assay with CYP3A5 (gene 1577); in [9]; in assay [10]; in assay [11]; in assay [12]; in assay [13]). In addition, in assay [14], the outcome was inactive.

On to `NNC(=O)c1ccncc1`, for which the AC50 in assay [1] is 10.4 µM (active). In addition, the compound was classed as inactive (in assay [2]; with CYP2C8 (gene 1558); with CYP4A11 (gene 1579); in assay [4]; in assay [5]; in assay [6]). In addition, the result (in [7]; with CYP3A5 (gene 1577); in assay [8]; in [9]; in assay [10]; in assay [11]) was inactive. Further, the compound was called inactive in assay [12], in assay [13] and in [14].

In the case of `NC(=O)N1c2ccccc2C=Cc2ccccc21`, the AC50 is 5.83 µM (active) in assay [1], 15.9 µM (active) in [2] and 41.8 µM (active) with CYP2E1 (gene 1571). Also, the result (in the assay with CYP2C8 (gene 1558); in assay [4]; in assay [5]; in [6]; with CYP3A5 (gene 1577); in [8]) was inactive. For the same compound, the result in assay [9], in assay [10], in [11], in assay [12], in assay [13] and in assay [14] was inactive.
